Experimental data: the antibiotic and cytotoxicity screens of Wong et al. (2023)
The campaign covered roughly 39,000 compounds. About 3,300 (8.5%) were called active. The sample as a whole holds a higher share of actives than the screen did.

tested on: HepG2; test: cytotoxicity call (relative viability < 0.9); conditions: 10 µM

| Structure (SMILES) | cytotoxicity call |
| --- | --- |
| C[C@@H]1CN([C@H](C)CO)C(=O)c2cc(NC(=O)NC3CCCCC3)ccc2O[C@@H](C)CCCCO[C@@H]1CN(C)Cc1ccccc1 | inactive |
| CNc1nc(SCC(N)=O)nc(N2CCOCC2)n1 | active |
| C[C@H](CO)N1C[C@H](C)[C@@H](CN(C)S(=O)(=O)c2cn(C)cn2)Oc2ccc(NS(C)(=O)=O)cc2CC1=O | inactive |
| O=P(O)(O)C(Cl)(Cl)P(=O)(O)O | active |
| C[C@@H]1CCCCO[C@@H](CN(C)C(=O)Nc2cccc3ccccc23)[C@H](C)CN([C@H](C)CO)C(=O)c2cc(N(C)C)ccc2O1 | inactive |
| C[C@@H]1CCCCO[C@H](CN(C)C(=O)Cc2ccccc2)[C@H](C)CN([C@H](C)CO)C(=O)c2cc(NS(=O)(=O)c3ccc(F)cc3)ccc2O1 | inactive |
| C[C@@H]1CCCCO[C@@H](CN(C)C(=O)Nc2ccccc2)[C@H](C)CN([C@@H](C)CO)C(=O)c2cc(NS(=O)(=O)c3ccccc3)ccc2O1 | inactive |
| Cc1ccc(N2C(=O)C(=O)NC2=S)cc1 | inactive |
| C[C@@H]1CN([C@@H](C)CO)C(=O)c2cc(NC(=O)CCC(F)(F)F)ccc2O[C@@H]1CN(C)Cc1ccc(Oc2ccccc2)cc1 | active |
| COc1ccc(C(=O)Nc2cccc(CN3C(=O)[C@@]4(O[C@@H](CC(=O)N5CCC[C@H]5CO)[C@H]([Si](C)(C)c5ccc(OC)cc5)[C@H]4C)c4ccccc43)c2)cc1 | inactive |
| C[C@H](CO)N1C[C@H](C)[C@@H](CN(C)C(=O)NC2CCCCC2)OCCCC[C@H](C)Oc2ccc(NS(=O)(=O)c3ccc(F)cc3)cc2C1=O | inactive |
| Cc1ccc(S(=O)(=O)Nc2cccc3c2O[C@@H](CN(C)S(=O)(=O)c2ccc(F)cc2)[C@@H](C)CN([C@@H](C)CO)C3=O)cc1 | inactive |
| O=C(Cn1ccc([N+](=O)[O-])n1)N1CCOCC1 | inactive |
| C[C@H]1CN([C@@H](C)CO)C(=O)Cc2cc(NC(=O)Nc3ccccc3)ccc2O[C@@H]1CN(C)Cc1ccc(Oc2ccccc2)cc1 | active |
| CC(C)N1C[C@@H](CNCc2ccc(Oc3ccccc3)cc2)Oc2c(NC(=O)c3ccncc3)cccc2C1=O | inactive |
| C[C@@H]1CN([C@@H](C)CO)C(=O)c2cc(NC(=O)CCCCCC(=O)Nc3ccccc3N)ccc2O[C@@H]1CN(C)Cc1ccc(C(F)(F)F)cc1 | inactive |
| C[C@H]1CN([C@@H](C)CO)C(=O)c2cccc(NC(=O)c3ccc(-c4nccs4)cc3)c2O[C@@H]1CN(C)S(=O)(=O)c1cn(C)cn1 | inactive |
| C[C@@H]1CN([C@H](C)CO)C(=O)CCCn2nncc2CO[C@@H]1CN(C)S(=O)(=O)c1cn(C)cn1 | inactive |
| O=C(NC1CCC1)[C@H]1[C@H](CO)[C@H]2Cn3c(cccc3=O)[C@H]2N1CC1CCOCC1 | inactive |
| C[C@H]1CCCCO[C@@H](CN(C)Cc2ccc(C(F)(F)F)cc2)[C@@H](C)CN([C@@H](C)CO)C(=O)c2cc(NC(=O)CCC(F)(F)F)ccc2O1 | active |

| Structure (SMILES) | cytotoxicity call |
| --- | --- |
| Cc1ccc(S(=O)(=O)N(C)C[C@H]2Oc3ccc(NC(=O)NC(C)C)cc3C(=O)N([C@@H](C)CO)C[C@@H]2C)cc1 | inactive |
| COc1ccc(NC(=O)Nc2ccc3c(c2)CC(=O)N([C@H](C)CO)C[C@@H](C)[C@H](CN(C)Cc2ccc(Oc4ccccc4)cc2)O3)cc1 | active |
| O=C(C[C@@H]1CC[C@@H]2[C@H](COC[C@H](O)CN2C(=O)Nc2ccc(Cl)cc2)O1)NC1Cc2ccccc2C1 | inactive |
| Cc1cc(C2(c3cc(C)c(N)c(C)c3)CCCCC2)cc(C)c1N | active |
| C[C@H]1CN([C@@H](C)CO)C(=O)c2cc(NC(=O)Nc3ccc(F)cc3)ccc2O[C@@H]1CN(C)Cc1ccc(-c2ccccc2)cc1 | inactive |
| COC(=O)C1=C(C)NC(C)=C(C(=O)OCCN(C)Cc2ccccc2)C1c1cccc([N+](=O)[O-])c1.Cl (centres undefined) | inactive |
| C=CCC[C@@H](Cc1ccc(F)cc1)C(=O)OC[C@@H]1CCCN1C(=O)[C@H](CC=C)CC(=O)N(CCO)Cc1ccccc1 | inactive |
| C[C@@H]1CN([C@H](C)CO)C(=O)Cc2cc(NC(=O)CCC(F)(F)F)ccc2O[C@H]1CN(C)Cc1ccc(Oc2ccccc2)cc1 | active |
| CC(C)C[C@@H](NC(=O)[C@@H](C)N)C(=O)O | inactive |
| C[C@@H]1CN([C@H](C)CO)S(=O)(=O)c2ccc(C#CC3CCCC3)cc2O[C@@H]1CN(C)C(=O)Cc1ccncc1 | inactive |
| C[C@@H]1CCCCO[C@H](CN(C)C(=O)Nc2ccc(F)cc2)[C@@H](C)CN([C@@H](C)CO)C(=O)c2cc(NC(=O)Nc3ccc(C(F)(F)F)cc3)ccc2O1 | inactive |
| COc1ccc(NC(=O)N(C)C[C@H]2OCCCC[C@H](C)Oc3ccc(NC(=O)Cc4ccccc4)cc3C(=O)N([C@H](C)CO)C[C@H]2C)cc1 | inactive |
| Cc1cc(C(=O)N2CCNC(=O)C2(C)C)no1 | inactive |
| Cc1noc(C)c1NC(=O)N[C@@H]1CC[C@@H](CC(=O)NCCCN(C)C)O[C@@H]1CO | inactive |
| Cc1noc(C)c1S(=O)(=O)N(C)C[C@@H]1Oc2ccc(NS(=O)(=O)c3cn(C)cn3)cc2CC(=O)N([C@@H](C)CO)C[C@H]1C | inactive |
| CC(C)NC(=O)N(C)C[C@H]1Oc2c(NC(=O)C3CCCCC3)cccc2C(=O)N([C@H](C)CO)C[C@@H]1C | inactive |
| CO[C@@H]1CN(C)C(=O)c2cc(NC(=O)NC(C)C)ccc2OC[C@@H](C)N(Cc2ccc(-c3ccccn3)cc2)C[C@@H]1C | inactive |
| COc1ccc(S(=O)(=O)N2C[C@@H](O)COC[C@H]3O[C@H](CC(=O)NCCCN(C)C)CC[C@@H]32)cc1 | inactive |
| CC(C)C[C@@H]1NC(=O)[C@@H]2C[C@H](C(=O)NCCCCCNC(=O)CS)[C@H](c3ccc(O)cc3)N2C1=O | inactive |
